The source of these data is PubChem BioAssay AID624040 (The Scripps Research Institute Molecular Screening Center, 2012).

About 2,100 (0.58%) of roughly 360,000 compounds were called active. The full list was thinned out, with actives kept by preference. Unmarked numbers belong to inactive results.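 Rule for the calls: active = inhibition above a per-plate cutoff, the mean of that plate's test compounds plus 3 SD (cut at about 27% in these data); inactive = the rest.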

What is called inhibition is the drop in the measured response relative to a control, in per cent.

Chain of Muscarinic acetylcholine receptor M5 (Homo sapiens) (P08912 whole entry, looked up): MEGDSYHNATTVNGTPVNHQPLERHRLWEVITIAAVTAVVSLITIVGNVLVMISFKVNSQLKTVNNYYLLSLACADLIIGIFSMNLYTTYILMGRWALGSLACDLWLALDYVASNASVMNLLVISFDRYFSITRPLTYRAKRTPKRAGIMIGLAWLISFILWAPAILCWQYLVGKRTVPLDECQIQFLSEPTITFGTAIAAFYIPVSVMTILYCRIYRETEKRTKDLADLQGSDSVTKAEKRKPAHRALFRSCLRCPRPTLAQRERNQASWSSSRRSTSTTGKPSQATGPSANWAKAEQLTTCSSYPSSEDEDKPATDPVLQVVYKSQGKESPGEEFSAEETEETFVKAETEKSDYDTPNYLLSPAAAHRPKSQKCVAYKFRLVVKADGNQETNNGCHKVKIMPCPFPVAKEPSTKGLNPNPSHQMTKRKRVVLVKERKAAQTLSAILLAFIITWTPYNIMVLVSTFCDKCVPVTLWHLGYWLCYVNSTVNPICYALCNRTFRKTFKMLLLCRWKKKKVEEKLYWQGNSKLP

This experiment addresses Muscarinic acetylcholine receptor M5 (Homo sapiens) (UniProt P08912). As to the kind of experiment: human M5 muscarinic receptor antagonists, primary screen, CHO cells, Fluo-8 calcium fluorescence (AID 624040).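 Note: 0% = acetylcholine EC80 with DMSO and 100% = DMSO without agonist.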 The following applies: CHO-hM5 cells, ACh EC80, at 3 µM, stronger effect = higher value.
Consider `COc1cccc(-c2ccc(C#N)c(SCC(=O)NCCc3ccc(Cl)cc3)n2)c1`, for which the inhibition is -0.91%.
As to `Cc1cc(C(F)(F)F)nn1CC(=O)N1CCCC1`, the inhibition is -0.38%.
The value for `N#Cc1ccc(OCCN2C(=O)NC3(CCSC3)C2=O)cc1` (centres undefined) was -5.81%; that for `COc1cc(OC)c(OC)cc1CN1CCN(C(=O)c2cccc3ccccc23)CC1` was 4.24%.
Take `CC(=O)OC(C)C[N+](C)(C)C` (centres undefined): the inhibition is 95.7% (active).
The figure for `CN(C)C1CN(Cc2cn(Cc3ccccc3)nn2)S(=O)(=O)C1` (centres undefined) is 0.6%; for `O=C(O)CCC(=O)Nc1ccc(OCC2CCCO2)cc1` (centres undefined) it is -4.56%; for `COc1cccc(OC)c1C(=O)Nc1c(C(=O)N2CCN(c3ccccn3)CC2)oc2ccccc12` it is 9.59%.
As for `CCO[C@H]1OC(C(=O)O)=C[C@@H](C2CCCCC2)[C@@H]1CCCO`, the inhibition was 9.63%.
As for `CCN1C(=O)CS/C1=N\c1nccs1`, the inhibition was -0.1%.
The value for `CCn1c(CNC(=O)c2cc(OC)c(OC)c(OC)c2)cc2cc(C)ccc21` was 48% (active).
The value for `CCOc1ccc(C(C)=O)cc1CSc1nnc(-c2ccncc2)n1CCOC` was 12%.
For the compound `CCCN(CCc1ccccc1)C1CCc2c(O)cccc2C1` (centres undefined), the inhibition was 2.43%.
With `COc1ccc(OCCCCN2CCC(C)CC2)cc1`, the inhibition is 5.32%.
As for `CCCCCCCCn1c2c(c(=N)c3c1CCC3)CCCC2`, the inhibition was 32.9% (active).
As for `CN(C)C(=O)c1ccc(NC(=O)c2ccccc2-c2ccccc2)cc1`, the inhibition was 12.5%.
The figure for `O=C(NCC(=O)N1CCC2(CC1)NCCc1[nH]cnc12)c1ccc(Br)cc1` is -15.5%; for `O=C(Nc1ccc(Cl)cn1)c1cnn2cccnc12` it is -6.64%; for `COc1cc(CNc2ncnc3c2ncn3[C@H]2CN(Cc3cccs3)C[C@@H](CO)O2)cc(OC)c1OC` it is 10.9%.
As for `O=C(c1ccccc1)C(O)(CN1CCCCC1)c1ccccc1` (centres undefined), the inhibition was 8.34%.
The value for `COc1cc(OC)cc(C(=O)NC(=S)N2CCN(c3ccc(C(F)(F)F)cc3[N+](=O)[O-])CC2)c1` was 18.9%.
Consider `CCC(=O)c1ccc(OCC(=O)N(CC)CC2COc3ccccc3O2)cc1` (centres undefined), for which the inhibition is -6.74%.
The value for `CC(C)CC(=O)NC(=S)NNC(=O)c1cccc([N+](=O)[O-])c1` was 32.7% (active).
Turning to `CC(=O)N1CC(C)c2scc(C)[n+]2-c2ccccc21` (centres undefined), the inhibition is -1.76%.
In the case of `Cc1ccc(CNC(=O)CCNS(=O)(=O)c2ccc(Br)s2)cc1`, the inhibition was -7.85%.
The figure for `CCOCCn1[nH]c2ccccc2c1=O` is 3.03%.
On to `CCOC(=O)c1ccc(N=C2SC(C(=O)NC)CC(=O)N2CCc2ccccc2)cc1` (centres undefined), for which the inhibition is 3.02%.
As to `O=C(COC(=O)c1cccnc1Cl)Nc1ccc(S(=O)(=O)N2CCOCC2)cc1`, the inhibition is 13.3%.
Regarding `COc1ccc(C(CNC(=O)c2cccc(S(=O)(=O)Nc3ccc(Br)cc3)c2)N(C)C)cc1` (centres undefined), the inhibition was 5.55%.
For the compound `CCOC(=O)CCP(=O)(O)C(O)(c1ccccc1)c1ccccc1`, the inhibition is -4.02%.
Regarding `Cc1cccc(C(=O)NCC(=O)OCC(=O)N(C)CC(=O)Nc2ccccc2Cl)c1`, the inhibition is 9.75%.
As for `CC1CCC2(CC1)NC(=O)N(Cc1nnc(-c3cccs3)o1)C2=O` (centres undefined), the inhibition is 8.17%.
As for `CC(=O)OCCC(C)C`, the inhibition is 6.5%.
The value for `NC(=O)C1CCN(C(=O)c2ccc(F)c(S(=O)(=O)N3CCOCC3)c2)CC1` was 13.8%; that for `c1ccc(C(=NNc2nc3ccccc3s2)c2ccccn2)cc1` was 53.7% (active).
With `S=C(NCCCc1ccccc1)Nc1ccc(Br)cc1`, the inhibition was 27.8% (active).
On to `CN(C)C1=NC[C@H](Cc2ccccc2)N1CCc1ccc(F)cc1`, for which the inhibition is 2.48%.
`C=CC1=C(C(=O)O)N2C(=O)[C@@H](NC(=O)/C(=N/OCC(=O)O)c3csc(N)n3)[C@H]2SC1`: the inhibition is -2.27%.
As to `O=C(OCc1nnc(-c2ccccc2)o1)c1cc(=O)[nH]c2ccccc12`, the inhibition was 6.31%.
The figure for `CCCC[C@@H]1CN=C(N)N1CCc1cc(C(F)(F)F)cc(C(F)(F)F)c1` is 32.4% (active).
In the case of `COc1ccccc1NC(=S)N1CCC(NC(=O)C23CC4CC(CC(C4)C2)C3)CC1`, the inhibition is 6.64%.
The figure for `CC(C)c1ccc2oc(=O)cc(CN3CCN(Cc4ccccc4)CC3)c2c1` is 27.9% (active).
Consider `COc1ccc(S(=O)(=O)N2CCCC(C(=O)N3CCN(C)CC3)C2)cc1C` (centres undefined), for which the inhibition is 10.1%.
The value for `CCn1c(N)c(Br)c(=O)[nH]c1=O` was -11.1%; that for `O=C(CCc1nnc2ccc(NCc3ccccc3Cl)nn12)NCC1CCN(C2CCCC2)C1` (centres undefined) was 1.64%.
In the case of `CC(C)(C)[C@H]1C=C(C(=O)NCc2ccccc2)O[C@@H](OCc2ccc(CO)cc2)C1`, the inhibition was 27% (active).
As for `CC(C)NS(=O)(=O)c1ccc(OCC(=O)NC2CCCCCC2)cc1`, the inhibition was 1.3%.
Regarding `COc1cccc(COC(=O)C2CCN(S(=O)(=O)c3ccc(Cl)cc3)CC2)c1OC`, the inhibition was 10.6%.
`Cc1ccc(-c2c[n+](CC(=O)Nc3ccccc3)c3n2CCC3)cc1`: the inhibition is 2.52%.
Consider `Cc1ccc(N2CC(C(=O)NCCS(=O)(=O)N3CCN(c4ccccc4)CC3)CC2=O)cc1` (centres undefined), for which the inhibition is 8.26%.
For `S=C(Nc1ccc(Br)cc1)NC1CCN(Cc2ccccc2)CC1`, the inhibition was -2.81%.
On to `CCOc1ccc(C(=O)NCC(=O)N2CCCCCCC2)cc1OCC`, for which the inhibition was 1.82%.
With `CC[C@@H](C)[C@@H]1CN([C@@H](C)CN2CCC[C@H]2CN2C(N)=NC[C@H]2C(C)C)C(=N)N1CCc1ccc(Cl)c(Cl)c1`, the inhibition is -2.75%.
For the compound `COCCn1c(SCC(=O)Nc2cc(OC)ccc2OC)nc2c(c1=O)SC(C)C2` (centres undefined), the inhibition was 3.68%.
Regarding `CC(C[N+](C)(C)C)OC(N)=O` (centres undefined), the inhibition is 74.8% (active).
With `N#CC1(Nc2ccc(-c3ccc(Cl)cc3)cc2)CCCC1`, the inhibition is 16.1%.
For the compound `O=C(c1cc(C(=O)N2CCN(c3ccc(F)cc3)CC2)cc([N+](=O)[O-])c1)N1CCN(c2ccc(F)cc2)CC1`, the inhibition was 29.5% (active).
The figure for `CN/C(=C\[N+](=O)[O-])NCCSCc1csc(CN(C)C)n1` is 4.23%; for `Cc1ccccc1NS(=O)(=O)CCCCC(Cl)(Cl)Cl` it is 3.5%.
On to `O=C(Cc1ccc(S(=O)(=O)N2CCOCC2)s1)NCCOc1ccccc1F`, for which the inhibition is -4.35%.
In the case of `CCOc1ccc(-n2c(SCC(=O)NC3CCS(=O)(=O)C3)nnc2-c2cccnc2)cc1` (centres undefined), the inhibition is 0.02%.
Regarding `CSCCC(C(=O)NC1=NCCS1)N1C(=O)c2ccccc2C1=O` (centres undefined), the inhibition was 6.62%.
On to `CCOC12CC(C)(C)CC(C)(CC3=C1C(=O)CC(C)(C)C3)C2` (centres undefined), for which the inhibition was -1.41%.
`O=C(CNC1CCCCC1)NCC1(c2ccccc2)CCCC1`: the inhibition was 27.1% (active).
Turning to `CCCC(=O)N1CCC1(C)C(=O)Nc1ccc(-n2cncn2)cc1` (centres undefined), the inhibition was -3.91%.
Consider `CN(Cc1ccc(CNC[C@H]2O[C@@H](n3cnc4c(N)ncnc43)[C@H](O)[C@@H]2O)o1)S(C)(=O)=O`, for which the inhibition is -3.06%.
Regarding `COc1ccc(CNc2ncnc3ccccc23)cc1`, the inhibition is 33.8% (active).
The value for `O=C(NCCN1CCN(C(=O)c2cccc([N+](=O)[O-])c2)CC1)C(=O)NCc1ccc(Cl)cc1` was 10.1%; that for `O=C(NCC1(N2CCCCC2)CCCCC1)c1ccc(NS(=O)(=O)c2ccc(F)cc2)cc1` was 6.39%; that for `CCc1ccc[n+](-c2nc([O-])sc2C=O)c1` was 9.19%.
Turning to `CC(=O)OCC(COC(C)=O)OC(C)=O`, the inhibition was -2.99%.
As for `CN(C)CC/C=C1\c2ccccc2CSc2ccccc21`, the inhibition is 99.1% (active).
In the case of `CC(C)C[C@H](NC(=O)N1CCn2c1nc1ccccc12)C(=O)NC1CC1`, the inhibition is 0.78%.
On to `CN(CC(=O)Nc1cccc(F)c1)C(=O)C1=COCCO1`, for which the inhibition is 11.4%.
The figure for `COc1ccc(CCNC2=C(Cl)C(=O)N(Cc3ccccc3)C2=O)cc1OC` is 31.8% (active); for `CCN(CC)S(=O)(=O)c1ccc(N(C)CCc2ccc(OC)c(OC)c2)nc1` it is 3.43%; for `CC(=O)Nc1ccc(S(=O)(=O)NCC(=O)OCc2cc(=O)oc3ccc4ccccc4c23)cc1` it is 0.62%.
As for `CC1(C(=O)Nc2ccccc2Br)CCN1C(=O)CC1CC1` (centres undefined), the inhibition was 4.22%.
In the case of `CC(C)c1ccc(NC(=O)COC(=O)c2ccc(CN3CCCC3=O)cc2)cc1`, the inhibition is 11.4%.
In the case of `COc1cc(C(=O)N2CCOC23CCN(Cc2ccccc2)CC3)cc(OC)c1OC`, the inhibition is 4.88%.
In the case of `COC(=O)c1ccccc1NC(=O)CN(Cc1ccccc1)S(C)(=O)=O`, the inhibition was -12.2%.
The figure for `C=CCCN(Cc1ccccc1)S(=O)(=O)c1ccccc1Br` is 13.3%; for `O=c1cc(CN2CCCCCCC2)c2c(ccc3ccccc32)o1` it is 1.52%; for `COc1ccccc1NS(=O)(=O)c1ccc(C)c(C(=O)NCC(c2ccco2)N(C)C)c1` (centres undefined) it is 6.64%.
The figure for `O=C(CC(O)(C(F)(F)F)C(F)(F)F)Nc1ccc(Cl)c(Cl)c1` is 17.8%.
The figure for `C[C@@H](CN1CCC[C@H]1CN1C(N)=NC[C@@H]1Cc1ccccc1)N1C[C@@H](Cc2ccccc2)N(CCCC2CCCC2)C1=N` is 28.9% (active); for `CCOc1ncccc1C(=O)OCC(=O)NC1CC1` it is 10.6%; for `Nc1c(C(=O)c2cccs2)sc2nsc(SCCN3CCCCC3)c12` it is 47.4% (active).
In the case of `COc1ccc(S(=O)(=O)N(C)CC(=O)NCCCN2CCOCC2)cc1Cl`, the inhibition was 8.37%.
For `C=CCC(NC(=O)Cc1ccccc1)C(=O)NCCC` (centres undefined), the inhibition is -3.26%.
With `CC(Sc1nn(-c2ccc(Cl)cc2)c(=S)s1)C(=O)NCC1CCCO1` (centres undefined), the inhibition is -4.62%.
The figure for `CCCCn1nnnc1C(c1cccc(OC)c1OC)N1CCN(C/C=C/c2ccccc2)CC1` (centres undefined) is 47% (active); for `COc1cccc(CNc2nc3cc(-c4csc5ccccc45)sc3c(=O)n2C)c1` it is 2.12%; for `C=CCSc1nsc(NC(=O)Nc2cccc(C(C)=O)c2)n1` it is 21.8%.
